This note sets out measurements from PMC7826789 (International Journal of Molecular Sciences, 2021).
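Further: KINOMEscan scanMAX binding as percent activity remaining versus control; lower means stronger binding.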

The test deals with NEK10. As to conditions: Compound Concentration (nM):1000.
In the case of `CCn1c(-c2nonc2N)nc2c(C#CC(C)(C)O)nc(OCCNC)cc21.Cl` [GSK949675], the “Percent Control” value is 100%.
As for `Cl.O=S1CCN(Cc2ccc(-c3ccc4ncnc(Nc5ccc(OCc6ccccc6)c(F)c5)c4c3)o2)CC1` [GW576924A], the “Percent Control” value worked out at 100%.
Take `CCS(=O)(=O)c1ccc(OC)c(Nc2ncc(-c3cccc(OC)c3)o2)c1` [GW580509X]: the “Percent Control” value was found to be 100%.
The value for `Cl.c1ccc(Cc2nc3ccc(Nc4ncnc5ccccc45)cc3[nH]2)cc1` [GR269666A] was 100%; that for `NS(=O)(=O)c1ccc(N/N=C2\C(=O)Nc3ccc(C(=O)NCCc4c[nH]cn4)cc32)cc1` [GW300660X] was 100%; that for `C/C(Nc1ccc(S(N)(=O)=O)cc1)=C1/C(=O)Nc2ccccc21` [GW335962X] was 100%.
`COc1ccccc1-c1cc(/C=C2\C(=O)Nc3ncc(Br)cc32)cc(Br)c1O` [GW442130X]: the “Percent Control” value is 100%.
In the case of `NS(=O)(=O)c1ccc(N/N=C2\C(=O)Nc3ccc(-c4cnco4)cc32)cc1` [GW276655] it was 89%.
In the case of `CN(C)CCNC(=O)Nc1ccc(N(C)c2ccnc(Nc3ccc(CS(C)(=O)=O)cc3)n2)cc1.Cl` [GW830900A] it was 87%; in that of `COc1ccc2[nH]c3c4[nH]c5ccc(OC)cc5c4c4c(c3c2c1)C(=O)NC4=O` [GW296115X], 93%.
The value for `COc1cc2ncnc(Nc3ccc4c(cnn4Cc4ccccc4)c3)c2cc1OC.Cl` [GW282449A] was 100%; that for `NS(=O)(=O)c1ccc(N/N=C2\C(=O)Nc3ccc(Cl)cc32)cc1` [GW280670X] was 100%.
In the case of `CN1CCN(C(=O)c2ccc(NC(=O)Nc3ccc(N(C)c4ccnc(Nc5ccc(CS(C)(=O)=O)cc5)n4)cc3)cc2)CC1.Cl` [GW830263A], the “Percent Control” value is 94%.
The value for `COC(=O)Nc1nc2ccc(Oc3ccc(NC(=O)Nc4cc(C(F)(F)F)ccc4F)cc3)cc2s1.Cl` [GW693917A] was 90%.
The value for `COc1ccc2cc(-c3c(-c4ccncc4)nc(-c4ccc(S(C)(=O)=O)cc4C)n3C)ccc2c1` [SB-633825] was 69%; that for `COc1cc(C=NNc2ncnc3c2cnn3-c2ccccc2)ccc1O` [GW513184X] was 100%; that for `COc1cccc(-n2ncc3c(N/N=C/c4ccncc4)ncnc32)c1` [GW784752X] was 84%.
The value for `COc1cc(N2CCN(C(C)C)CC2)ccc1Nc1nc(Nc2ccc(F)cc2C(=O)NC[C@@H](O)CO)c2cc[nH]c2n1` [GSK1392956A] was 34%; that for `CC(C)COC(=O)c1ccc2c(c1)/C(=C/Nc1ccc(S(N)(=O)=O)cc1)C(=O)N2` [GW416981X] was 100%; that for `CC1=C(C(=O)Nc2ccc3[nH]ncc3c2)C(c2ccc3ccccc3c2)CC(=O)N1` (stereo not drawn) [GSK270822A] was 65%.
For the molecule `NS(=O)(=O)c1ccc(Nc2ncc(-c3ccccc3)o2)cc1` [GW572399X], the “Percent Control” value stood at 100%.
In the case of `CC1=C(C(=O)Nc2ccc3[nH]ncc3c2)C(c2ccc(Cl)c(Cl)c2)CC(=O)N1` (stereo not drawn) [GSK299115A] it was 72%; in that of `NS(=O)(=O)c1ccc(N/N=C2\C(=O)Nc3ccc(C(=O)NCc4ccncc4)cc32)cc1` [GW300657X], 48%; in that of `CCc1ccc(Oc2nccc(-c3c(-c4ccc(F)cc4)ncn3C3CCNCC3)n2)cc1` [SB-242719], 99%.
In the case of `Cl.O=C(Nc1ccc(Oc2ccc3[nH]c(NC(=O)c4ccccc4)nc3c2)cc1)Nc1cc(C(F)(F)F)ccc1F` [GW709042A] it was 100%; in that of `COc1cccc(-c2c[nH]c3c(N/N=C/c4ccncc4)ncnc23)c1` [GW814408X], 92%; in that of `CCS(=O)(=O)c1ccc(OC)c(Nc2ncc(-c3cccc(F)c3)o2)c1` [GW621970X], 100%.
In the case of `Cc1cc(O)cc(C)c1/C=C/c1cncc(C(N)=O)c1` [GW435821X] it was 100%.
Turning to `Cl.O=C(Nc1ccc(Oc2ccc3[nH]c(NC(=O)c4ccco4)nc3c2)cc1)Nc1cc(C(F)(F)F)ccc1F` [GW683134A], the “Percent Control” value was 100%.
Regarding `O=C(Nc1n[nH]c2nc(-c3ccc(O)cc3)c(Br)cc12)C1CC1` [SB-725317], the “Percent Control” value worked out at 100%.
In the case of `COc1cc2ncn(-c3cc(O[C@H](C)c4ccccc4Cl)c(C(N)=O)s3)c2cc1OC` [GSK237701A] it was 95%.
With `COc1ccc(COc2ccc(Cc3cnc(N)nc3N)cc2OC)cc1` [GW632580X], the “Percent Control” value amounted to 95%.
On to `O=C1Nc2ccc(C(=O)c3ccco3)cc2C1=Cc1cc(Cl)c(O)c(Cl)c1` [GW406108X], for which the “Percent Control” value is listed as 3.3%.
